# PubChem BioAssay (EPA / NIEHS)
# “And” between values parts separate entries of the source, which are not always exact repeats. Equal values may be shown once. Results filed as inconclusive are left out. Some compounds were tested as several samples or in several runs, with calls that do not always agree. The source made the active and inactive calls. How the source made its calls: active means hit-call score of the fitted dose curve at least 0.9, where 1 is the maximum; inconclusive means response in the unintended direction; inactive means score below 0.9.
# How the values were obtained:
# [1] = molecular target: bovine Estrogen Receptor (ER), ESR1 (gene 407238) (UniProt P49884); experiment: NVS_NR_bER: NovaScreen (NVS) Nuclear Receptor Binding Assay for bovine Estrogen Receptor (ER) (AID 2283345);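 further: actives lower the bound radioligand count which means they displace the ER ligand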
# Method in brief: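 Scintillation counting of displaced radioligand gave the readout; bovine uterine membrane extract supplied the receptor. Measured 18 h post-dose, normalized to DMSO baseline. Single 25 uM duplicate screen preceded concentration-response follow-up.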
# [2] = molecular target: Bile acid receptor (Homo sapiens) (UniProt Q96RI1); experiment: NVS_NR_hFXR_Agonist: NovaScreen (NVS) Nuclear Receptor Binding Assay for human Farnesoid X Receptor Agonism (FXR) (AID 2283347)
# Method in brief: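 Agonist-mode FXR assay read by time-resolved FRET 1 h after compound addition, using isolated human receptor protein without cells. Duplicate 25 uM single-point primary screen, concentration series for confirmed actives; DMSO as baseline.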
# [3] = molecular target: Estrogen receptor (Homo sapiens) (UniProt P03372); experiment: NVS_NR_hER: NovaScreen (NVS) Nuclear Receptor Binding Assay for human Estrogen Receptor (ER) (AID 2283348)
# Method in brief: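 MCF7-derived receptor extract, radiolabelled ligand, competitive displacement. Read: scintillation counts at 18 h. DMSO = negative control/baseline. Primary 25 uM duplicate; follow-up concentration–response.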
# [4] = molecular target: rat Gamma-Aminobutyric Acid Type A Receptor BDZ, alpha 6 site (GABARa6), Gabra6 (gene 29708) (UniProt P30191); experiment: NVS_LGIC_rGABARa6: NovaScreen (NVS) Ligand-Gated Ion Channel Assay for rat Gamma-Aminobutyric Acid Type A Receptor BDZ, alpha 6 site (GABARa6) (AID 2283339)
# Experimental: NVS_LGIC_rGABARa6 is a biochemical, single-readout assay that uses extracted gene-proteins from Rat cerebellar membranes in a tissue-based cell-free assay. Measurements were taken 1 hour after chemical dosing in a 48-well plate.NVS_LGIC_rGABARa6 is one of one assay component(s) measured or calculated from the NVS_LGIC_rGABARa6 assay. It is designed to make measurements of radioligand binding, a form of binding reporter, as detected with scintillation counting signals by Filter-based radiodetection technology.Data from the assay component NVS_LGIC_rGABARa6 was analyzed into 1 assay endpoint. This assay endpoint, NVS_LGIC_rGABARa6, was analyzed in the positive analysis fitting direction relative to DMSO as the negative control and baseline of activity. Using a type of binding reporter, loss-of-signal activity can be used to understand changes in the binding as they relate to the gene Gabra6. Furthermore, this assay endpoint can be referred to as a primary readout, because the performed assay has only produced 1 assay endpoint. To generalize the intended target to other relatable targets, this assay endpoint is annotated to the ion channel intended target family, where the subfamily is ligand-gated ion channel. […]
# [5] = molecular target: human Constitutive Androstane Receptor (CAR), NR1I3 (gene 9970) (UniProt Q14994); experiment: NVS_NR_hCAR_Antagonist: NovaScreen (NVS) Nuclear Receptor Binding Assay for human Constitutive Androstane Receptor Antagonism (CAR) (AID 2283344)
# Method in brief: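 Single 25 uM duplicate primary screen, with concentration-series follow-up on actives. Cell-free binding format run in antagonist mode, TR-FRET signal taken 1 h post-dose; activity is signal loss relative to DMSO.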
# [6] = molecular target: bovine Gamma-Aminobutyric Acid Type A Receptor Agonist (GABAR Agonist), GABRA1 (gene 780973) (UniProt P08219); experiment: NVS_LGIC_bGABAR_Agonist: NovaScreen (NVS) Ligand-Gated Ion Channel Assay for bovine Gamma-Aminobutyric Acid Type A Receptor Agonist (GABAR Agonist) (AID 2283338)
# Method in brief: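 Radioligand binding to bovine cerebellar membranes in agonist format, read by filter-based scintillation counting after 1 h. Primary screen in duplicate at 25 uM, with actives followed in concentration series. Gain of signal versus DMSO.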
# [7] = NVS_IC_rCaBTZCHL: NovaScreen (NVS) Ion Channel Assay for Calcium Channel, Type L, Benzothiazepine Site (CaBTZCHL) (AID 2283337)
# Method in brief: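 Rat cortical membrane preparation, cell-free. Radioligand displaced by test chemical; 1.5 h incubation; filtration, scintillation count. DMSO = negative control/baseline. Primary: duplicate, 25 uM; secondary: concentration series.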
# [8] = molecular target: rat Glutamate, MK-801 Agonist Site (GluNMDA_MK801), Grin1 (gene 24408) (UniProt P35439); experiment: NVS_LGIC_rGluNMDA_MK801_Agonist: NovaScreen (NVS) Ligand-Gated Ion Channel Assay for rat Glutamate, MK-801 Agonist Site (GluNMDA_MK801) (AID 2283340)
# Method in brief: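 Rat forebrain membrane preparation; MK-801-site radioligand binding read by filtration and scintillation after 1.5 h. Single-point 25 uM duplicate screen, followed by singleton concentration series to 50 uM max; DMSO baseline.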
# [9] = molecular target: rat Glycine Receptor, Strychnine-sensitive (GlyRStrySens), Glra1 (gene 25674) (UniProt P07727); experiment: NVS_LGIC_rGlyRStrySens: NovaScreen (NVS) Ligand-Gated Ion Channel Assay for rat Glycine Receptor, Strychnine-sensitive (GlyRStrySens) (AID 2283341)
# Method in brief: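 Radioligand displacement on rat spinal cord membranes, 1 hr, filter scintillation read-out. Single-concentration duplicate screen at 25 uM; chemicals meeting threshold (e.g., 30% inhibition) rerun in concentration-response up to 50 uM. Loss of binding fitted versus DMSO.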
# [10] = system: guinea pig Histamine Receptor (H2), gene 100729734; experiment: NVS_GPCR_gH2: NovaScreen (NVS) G Protein-Coupled Receptor Assay for guinea pig Histamine Receptor (H2) (AID 2283342)
# Experimental: NVS_GPCR_gH2 is a biochemical, single-readout assay that uses extracted gene-proteins from Guinea pig striatal membranes in a tissue-based cell-free assay. Measurements were taken 1 hour after chemical dosing in a 96-well plate.NVS_GPCR_gH2 is one of one assay component(s) measured or calculated from the NVS_GPCR_gH2 assay. It is designed to make measurements of radioligand binding, a form of binding reporter, as detected with scintillation counting signals by Filter-based radiodetection technology.Data from the assay component NVS_GPCR_gH2 was analyzed into 1 assay endpoint. This assay endpoint, NVS_GPCR_gH2, was analyzed in the positive analysis fitting direction relative to DMSO as the negative control and baseline of activity. […] Furthermore, this assay endpoint can be referred to as a primary readout, because the performed assay has only produced 1 assay endpoint. […]
# Binding assays used specific radioligands (tritiated, iodinated) with non-radioactive competitive displacement ligands in agonist or antagonist protocols (as indicated) and various reference compounds and inhibitors to titrate specific binding to receptors and transporters. Most enzyme assays (CYPs, kinases, phosphatases, proteases, HDACs) used recombinant protein and specific substrates (fluorescence mostly, some colorimetric and radioactive) and inhibitors, followed by a biochemical separation of substrate and product. […]
# Chain of human Constitutive Androstane Receptor (CAR), NR1I3 (gene 9970) (Q14994 whole entry, looked up): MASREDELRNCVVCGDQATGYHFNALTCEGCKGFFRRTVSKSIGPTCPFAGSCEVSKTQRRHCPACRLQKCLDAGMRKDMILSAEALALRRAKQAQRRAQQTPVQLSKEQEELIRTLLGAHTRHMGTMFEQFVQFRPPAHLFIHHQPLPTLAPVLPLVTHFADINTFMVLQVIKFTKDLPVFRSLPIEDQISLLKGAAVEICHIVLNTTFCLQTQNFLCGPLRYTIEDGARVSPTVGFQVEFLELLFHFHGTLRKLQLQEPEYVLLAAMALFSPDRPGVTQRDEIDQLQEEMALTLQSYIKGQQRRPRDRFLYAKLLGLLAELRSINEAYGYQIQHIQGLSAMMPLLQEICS
# Chain of Bile acid receptor (Homo sapiens) (Q96RI1 whole entry, looked up): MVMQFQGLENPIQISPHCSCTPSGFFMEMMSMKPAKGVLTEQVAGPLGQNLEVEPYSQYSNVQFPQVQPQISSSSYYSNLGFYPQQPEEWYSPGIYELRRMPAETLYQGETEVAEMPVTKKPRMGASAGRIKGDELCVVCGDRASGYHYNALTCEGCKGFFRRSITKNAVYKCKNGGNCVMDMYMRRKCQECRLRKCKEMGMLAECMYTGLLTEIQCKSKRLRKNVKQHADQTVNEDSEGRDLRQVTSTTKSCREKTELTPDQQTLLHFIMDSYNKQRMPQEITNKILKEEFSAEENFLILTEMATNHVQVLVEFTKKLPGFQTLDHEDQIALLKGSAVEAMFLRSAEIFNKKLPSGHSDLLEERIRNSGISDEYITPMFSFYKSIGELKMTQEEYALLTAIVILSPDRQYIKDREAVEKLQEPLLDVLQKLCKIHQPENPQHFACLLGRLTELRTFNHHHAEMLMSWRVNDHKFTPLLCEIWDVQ
# Chain of bovine Gamma-Aminobutyric Acid Type A Receptor Agonist (GABAR Agonist), GABRA1 (gene 780973) (P08219 whole entry, looked up): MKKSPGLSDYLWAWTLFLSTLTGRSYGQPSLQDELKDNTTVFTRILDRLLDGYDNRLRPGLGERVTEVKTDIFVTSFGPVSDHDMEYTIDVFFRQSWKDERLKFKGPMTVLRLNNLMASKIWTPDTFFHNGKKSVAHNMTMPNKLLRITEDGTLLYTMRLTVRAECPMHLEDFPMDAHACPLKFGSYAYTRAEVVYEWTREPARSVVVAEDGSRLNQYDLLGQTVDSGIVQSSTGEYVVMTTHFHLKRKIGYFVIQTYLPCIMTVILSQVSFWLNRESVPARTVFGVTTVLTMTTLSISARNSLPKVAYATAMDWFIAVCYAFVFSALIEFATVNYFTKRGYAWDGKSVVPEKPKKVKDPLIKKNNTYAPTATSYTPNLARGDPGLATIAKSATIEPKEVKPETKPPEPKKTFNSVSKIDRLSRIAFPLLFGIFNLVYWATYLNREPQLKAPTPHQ
# Chain of bovine Estrogen Receptor (ER), ESR1 (gene 407238) (P49884 whole entry, looked up): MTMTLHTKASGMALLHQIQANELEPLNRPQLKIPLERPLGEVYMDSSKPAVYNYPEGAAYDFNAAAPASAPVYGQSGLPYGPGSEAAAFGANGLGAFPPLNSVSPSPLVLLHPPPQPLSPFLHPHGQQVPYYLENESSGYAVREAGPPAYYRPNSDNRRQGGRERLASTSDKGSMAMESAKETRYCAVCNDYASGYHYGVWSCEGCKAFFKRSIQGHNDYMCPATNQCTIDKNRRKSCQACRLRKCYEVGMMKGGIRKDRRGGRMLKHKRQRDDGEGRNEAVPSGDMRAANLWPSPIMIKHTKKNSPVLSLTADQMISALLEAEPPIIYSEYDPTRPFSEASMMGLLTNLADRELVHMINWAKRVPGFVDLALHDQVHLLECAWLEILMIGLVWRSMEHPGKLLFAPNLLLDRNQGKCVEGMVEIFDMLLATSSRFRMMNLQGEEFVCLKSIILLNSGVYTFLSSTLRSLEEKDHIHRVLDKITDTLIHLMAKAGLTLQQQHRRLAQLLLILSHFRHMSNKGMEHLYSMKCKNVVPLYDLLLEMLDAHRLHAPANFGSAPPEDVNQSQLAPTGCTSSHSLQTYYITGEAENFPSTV
# Chain of Estrogen receptor (Homo sapiens) (P03372 whole entry, looked up): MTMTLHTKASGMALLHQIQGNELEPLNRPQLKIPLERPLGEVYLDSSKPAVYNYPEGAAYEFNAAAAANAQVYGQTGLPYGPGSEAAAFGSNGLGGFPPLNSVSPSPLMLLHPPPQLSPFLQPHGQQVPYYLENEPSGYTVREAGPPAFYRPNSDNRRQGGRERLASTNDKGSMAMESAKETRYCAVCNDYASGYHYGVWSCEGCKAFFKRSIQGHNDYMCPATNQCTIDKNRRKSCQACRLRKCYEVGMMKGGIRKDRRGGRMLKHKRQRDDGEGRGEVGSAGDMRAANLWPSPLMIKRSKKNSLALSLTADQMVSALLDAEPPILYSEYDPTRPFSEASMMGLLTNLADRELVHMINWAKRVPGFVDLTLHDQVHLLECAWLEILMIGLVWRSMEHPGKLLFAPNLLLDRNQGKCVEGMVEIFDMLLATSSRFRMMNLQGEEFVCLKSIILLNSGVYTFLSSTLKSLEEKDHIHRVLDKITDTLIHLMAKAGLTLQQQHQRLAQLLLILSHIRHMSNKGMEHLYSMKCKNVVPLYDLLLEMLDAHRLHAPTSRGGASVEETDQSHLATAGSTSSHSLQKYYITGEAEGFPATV
# Chain of rat Gamma-Aminobutyric Acid Type A Receptor BDZ, alpha 6 site (GABARa6), Gabra6 (gene 29708) (P30191 whole entry, looked up): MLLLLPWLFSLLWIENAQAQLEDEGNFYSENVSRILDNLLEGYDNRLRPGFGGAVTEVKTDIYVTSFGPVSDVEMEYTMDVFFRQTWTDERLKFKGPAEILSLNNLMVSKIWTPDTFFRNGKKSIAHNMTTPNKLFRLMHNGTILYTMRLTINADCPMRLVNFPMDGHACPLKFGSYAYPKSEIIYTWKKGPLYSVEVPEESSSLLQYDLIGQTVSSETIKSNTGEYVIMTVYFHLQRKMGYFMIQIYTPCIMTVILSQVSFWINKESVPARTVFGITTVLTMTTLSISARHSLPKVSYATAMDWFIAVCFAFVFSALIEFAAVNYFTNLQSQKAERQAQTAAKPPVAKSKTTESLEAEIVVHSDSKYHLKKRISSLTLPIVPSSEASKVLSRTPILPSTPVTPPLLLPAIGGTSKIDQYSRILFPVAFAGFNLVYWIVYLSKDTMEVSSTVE
# Chain of rat Glycine Receptor, Strychnine-sensitive (GlyRStrySens), Glra1 (gene 25674) (P07727 whole entry, looked up): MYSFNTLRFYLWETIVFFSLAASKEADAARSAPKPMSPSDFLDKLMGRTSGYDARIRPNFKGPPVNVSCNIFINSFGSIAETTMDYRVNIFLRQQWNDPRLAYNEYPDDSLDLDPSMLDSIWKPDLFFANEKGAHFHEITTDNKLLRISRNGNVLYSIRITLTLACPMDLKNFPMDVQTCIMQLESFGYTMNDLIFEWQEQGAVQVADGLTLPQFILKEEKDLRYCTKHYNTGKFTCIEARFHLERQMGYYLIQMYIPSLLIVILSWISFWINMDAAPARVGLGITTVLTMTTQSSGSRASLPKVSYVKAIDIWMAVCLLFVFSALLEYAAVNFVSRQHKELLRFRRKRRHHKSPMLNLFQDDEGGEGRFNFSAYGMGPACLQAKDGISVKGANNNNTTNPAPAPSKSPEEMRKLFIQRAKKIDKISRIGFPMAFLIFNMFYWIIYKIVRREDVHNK
compound,measurement,setting,value
COC(=O)c1ccccc1CS(=O)(=O)NC(=O)Nc1nc(OC)cc(OC)n1,outcome,[1],inactive
same,outcome,[2],inactive
same,outcome,[3],inactive
COP(=O)(OC)OC=C(Cl)Cl,outcome,[3],inactive
CC(C)OC(=O)Nc1cccc(Cl)c1,outcome,[4],inactive
C[C@H]1[C@H](c2ccc(Cl)cc2)SC(=O)N1C(=O)NC1CCCCC1,outcome,[3],inactive
COC(=O)c1ccccc1S(=O)(=O)NC(=O)N(C)c1nc(C)nc(OC)n1,outcome,[1],inactive
same,outcome,[2],inactive
same,outcome,[3],inactive
CC1(C)C(C=C(Cl)Cl)C1C(=O)OC(C#N)c1ccc(F)c(Oc2ccccc2)c1 (stereo not drawn),outcome,[5],inactive
same,outcome,[1],inactive
same,outcome,[3],inactive
CC(C)(C)C(O)C(Oc1ccc(Cl)cc1)n1cncn1 (stereo not drawn),outcome,[5],inactive
O=C(NC(=O)c1c(F)cccc1F)Nc1ccc(OC(F)(F)C(F)OC(F)(F)F)c(Cl)c1 (stereo not drawn),outcome,[3],inactive
[2H]C1([2H])[n+]2ccccc2-c2cccc[n+]2C1([2H])[2H],outcome,[6],inactive
CC[C@H](C)[C@H]1O[C@]2(C=C[C@@H]1C)C[C@@H]1C[C@@H](C/C=C(\C)[C@@H](O[C@H]3C[C@H](OC)[C@@H](O[C@H]4C[C@H](OC)[C@@H](O)[C@H](C)O4)[C@H](C)O3)[C@@H](C)/C=C/C=C3\CO[C@@H]4[C@H](O)C(C)=C[C@@H](C(=O)O1)[C@]34O)O2 (tested in a mixture with another compound),AC50,[7],15.5 µM (active)
same,outcome,[8],inactive
same,AC50,[9],0.494 µM (active)
same,AC50,[5],10.1 µM (active)
same,outcome,[1],inactive
Oc1ccc(Cl)cc1Cc1ccccc1,outcome,[6],inactive
same,AC50,[5],9.68 µM (active) and 25.2 µM (active) and 25 µM (active)
same,outcome,[5],inactive
OCCOc1ccccc1,outcome,[2],inactive
Oc1cc(Cl)ccc1Oc1ccc(Cl)cc1Cl,outcome,[2],inactive
CN1CSC(=S)N(C)C1,outcome,[5],inactive
same,outcome,[3],inactive
O=C(O)CCCOc1ccc(Cl)cc1Cl,outcome,[5],inactive
CCCN(CCOc1c(Cl)cc(Cl)cc1Cl)C(=O)n1ccnc1,AC50,[5],32 µM (active)
CNC(=O)Oc1ccccc1OC(C)C,outcome,[5],inactive
same,outcome,[1],inactive
Cc1cc(C)nc(NC(=O)NS(=O)(=O)c2ccccc2C(=O)OC2COC2)n1,outcome,[5],inactive
same,outcome,[2],inactive
CCOc1nc(NC)nc(NC(=O)NS(=O)(=O)c2ccccc2C(=O)OC)n1,outcome,[5],inactive
same,outcome,[1],inactive
same,outcome,[3],inactive
COP(=S)(OC)Oc1ccc(SC)c(C)c1,outcome,[1],inactive
same,outcome,[3],inactive
N#Cc1c(Cl)c(Cl)c(Cl)c(C#N)c1Cl,outcome,[5],inactive
same,outcome,[1],inactive
CC(C)(C)C(O)/C(=C\c1ccc(Cl)cc1Cl)n1cncn1 (stereo not drawn),outcome,[1],inactive
CCOCN(C(=O)CCl)c1c(C)cccc1CC,outcome,[10],inactive
same,AC50,[5],13.9 µM (active)
O=S(=O)(O)C(F)(F)C(F)(F)C(F)(F)C(F)(F)C(F)(F)C(F)(F)C(F)(F)C(F)(F)F,outcome,[6],inactive
CCCN(CCC)c1c([N+](=O)[O-])cc(C(F)(F)F)cc1[N+](=O)[O-],outcome,[5],inactive
same,outcome,[3],inactive
O=S1OCC2C(CO1)C1(Cl)C(Cl)=C(Cl)C2(Cl)C1(Cl)Cl (stereo not drawn),outcome,[5],inactive
same,outcome,[3],inactive
COP(=S)(OC)Oc1ccc([N+](=O)[O-])cc1,outcome,[5],inactive
O=C(Nc1ccccc1)Nc1cnns1,AC50,[4],3.68 µM (active)
O=[N+]([O-])/N=C1\NCCN1Cc1ccc(Cl)nc1,outcome,[6],inactive
same,outcome,[3],inactive
O=[N+]([O-])c1c(Cl)c(Cl)c(Cl)c(Cl)c1Cl,outcome,[5],inactive
same,outcome,[1],inactive
O=C1c2ccccc2C(=O)N1SC(Cl)(Cl)Cl,outcome,[5],inactive
same,outcome,[1],inactive
COc1nn(CSP(=S)(OC)OC)c(=O)s1,AC50,[5],18.3 µM (active)
CNC(=O)/C=C(\C)OP(=O)(OC)OC,outcome,[5],inactive
